Results from PubChem BioAssay (NCATS).
Records with an inconclusive call do not appear. Active and inactive are the calls of the source. Unless noted, the call rests on the fitted dose curve; in most records, active means well fitted curve in the direction sought with a large enough effect; inconclusive means small, poorly fitted or top-dose-only effect, or another doubt; inactive means no such curve, though single readings can be large; an effect the other way counts as inactive or inconclusive.

Key:
[1] = Cytometric Cell-Based qHTS for Inhibitors of the mTORC1 Signaling Pathway in MEF (Tsc2-/-, p53-/-) Cells (AID 2660);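 further: Tsc2 and p53 null MEFs carrying empty vector with compound for 24 h; percent of cells above a phospho-rpS6 to PI ratio cutoff in each well; series mostly up to about 38 µM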
Procedure, shortened: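 Cells are plated, treated with compound for 24 hrs at 37 degree Celsius, then fixed, blocked and immunostained for phospho-rpS6 Ser235/236. Propidium iodide counterstain follows. Per-well % positive cells is derived from the PI-normalized phospho-S6 signal.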

[2] = High Content Imaging Cell-Based qHTS for Inhibitors of the mTORC1 Signaling Pathway in MEF (Tsc2-/-, p53-/-) Cells (AID 2666);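 further: percent of cells scored positive for phospho-rpS6 Ser235/236 immunostaining by imaging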
Procedure, shortened: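 Cells were plated, dosed with compound after 24 hrs, and incubated another 24 hrs at 37 degree Celsius. Fixed cells were immunostained for phospho-rpS6 Ser235/236 and counterstained, and the normalized signal was scored as % active cells against rapamycin and DMSO controls.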

[3] = High Content Imaging Cell-Based qHTS for Inhibitors of the mTORC1 Signaling Pathway in MEF Cells (AID 2667);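 further: Tsc2-/- p53-/- MEFs stably re-expressing wild-type Tsc2 exposed 24 h; series mostly up to about 38 µM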
Procedure, shortened: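 Immunofluorescence for rpS6 phosphorylation in MEFs of Tsc2-/-, p53-/- background rescued with WT Tsc2. Compound exposure lasted 24 hrs. Inhibition was scored against rapamycin-treated control wells.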

[4] = Cytometry Cell-Based qHTS for Inhibitors of the mTORC1 Signaling Pathway in MEF cells (AID 2668);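 further: Tsc2-/- p53-/- mouse embryonic fibroblasts stably re-expressing wild-type Tsc2; percent cells positive for phospho-rpS6 Ser235/236 relative to propidium iodide stain; series mostly up to about 38 µM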
Procedure, shortened: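 Tsc2-/-, p53-/- MEFs re-expressing WT Tsc2; cpd 24 hrs, 37 degree Celsius; PFA fix, Alexa-488 p-rpS6 (Ser235/236) Ab 2 hrs RT, PI counterstain; Acumen 488nm scan; p-S6/PI ratio → % positive cells; PI count = viability.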

[5] = Validation screen for small molecules that induce DNA re-replication in MCF 10A normal breast cells (AID 463097); further: nearly all actives have a fitted effect of over 60% in size
Procedure, shortened: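 Image-based qHTS: normal breast cells are incubated with compound for 48 hr, stained with Hoechst, and scanned for total nuclear fluorescence. Compounds raising the fraction of nuclei with elevated DNA content count as re-replication inducers.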

[6] = biological target: Ubiquitin carboxyl-terminal hydrolase 2 (Homo sapiens) (UniProt O75604); test: qHTS Validation Assay for Inhibitors of Ubiquitin-specific Protease USP2a Using CHOP2 as the Reporter (AID 463106)
Sequence of Ubiquitin carboxyl-terminal hydrolase 2 (Homo sapiens) (O75604 whole entry, looked up): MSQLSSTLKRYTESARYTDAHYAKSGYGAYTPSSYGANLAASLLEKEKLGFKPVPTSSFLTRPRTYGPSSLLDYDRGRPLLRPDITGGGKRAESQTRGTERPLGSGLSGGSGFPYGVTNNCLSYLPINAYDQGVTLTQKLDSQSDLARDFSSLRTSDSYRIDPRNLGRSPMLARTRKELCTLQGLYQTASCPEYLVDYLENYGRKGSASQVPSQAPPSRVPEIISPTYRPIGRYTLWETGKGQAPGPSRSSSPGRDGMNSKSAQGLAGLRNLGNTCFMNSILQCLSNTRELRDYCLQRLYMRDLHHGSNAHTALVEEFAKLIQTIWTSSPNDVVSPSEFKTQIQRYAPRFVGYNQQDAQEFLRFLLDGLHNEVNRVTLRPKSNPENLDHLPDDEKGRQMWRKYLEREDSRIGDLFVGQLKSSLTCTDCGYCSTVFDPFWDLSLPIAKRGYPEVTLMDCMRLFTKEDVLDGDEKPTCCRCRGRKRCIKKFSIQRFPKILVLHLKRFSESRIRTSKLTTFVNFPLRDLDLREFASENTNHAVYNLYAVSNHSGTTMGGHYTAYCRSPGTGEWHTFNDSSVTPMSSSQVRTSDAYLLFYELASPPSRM
Procedure, shortened: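 10nM USP2 core + cpd, 30min RT; add 25nM Ub-CHOP2/25nM substrate; 60min RT; FI 485/531nm. Buffer Tris pH 8.0, CaCl2, BME, CHAPS. Norm. to NEM = 100% inhibition; time-zero read flags fluorescent artifacts.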

[7] = biological target: DNA polymerase III PolC-type (Bacillus subtilis (strain 168)) (UniProt P13267); test: qHTS Validation Assay for the Inhibitors of DNA Replication in Gram-Positive Bacteria (AID 485295);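 further: reconstituted holoenzyme with PolC plus beta clamp SSB and primase; PicoGreen fluorescence of double-stranded DNA made on primed circular M13 template; series mostly up to about 57 µM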
Sequence of DNA polymerase III PolC-type (Bacillus subtilis (strain 168)) (P13267 whole entry, looked up): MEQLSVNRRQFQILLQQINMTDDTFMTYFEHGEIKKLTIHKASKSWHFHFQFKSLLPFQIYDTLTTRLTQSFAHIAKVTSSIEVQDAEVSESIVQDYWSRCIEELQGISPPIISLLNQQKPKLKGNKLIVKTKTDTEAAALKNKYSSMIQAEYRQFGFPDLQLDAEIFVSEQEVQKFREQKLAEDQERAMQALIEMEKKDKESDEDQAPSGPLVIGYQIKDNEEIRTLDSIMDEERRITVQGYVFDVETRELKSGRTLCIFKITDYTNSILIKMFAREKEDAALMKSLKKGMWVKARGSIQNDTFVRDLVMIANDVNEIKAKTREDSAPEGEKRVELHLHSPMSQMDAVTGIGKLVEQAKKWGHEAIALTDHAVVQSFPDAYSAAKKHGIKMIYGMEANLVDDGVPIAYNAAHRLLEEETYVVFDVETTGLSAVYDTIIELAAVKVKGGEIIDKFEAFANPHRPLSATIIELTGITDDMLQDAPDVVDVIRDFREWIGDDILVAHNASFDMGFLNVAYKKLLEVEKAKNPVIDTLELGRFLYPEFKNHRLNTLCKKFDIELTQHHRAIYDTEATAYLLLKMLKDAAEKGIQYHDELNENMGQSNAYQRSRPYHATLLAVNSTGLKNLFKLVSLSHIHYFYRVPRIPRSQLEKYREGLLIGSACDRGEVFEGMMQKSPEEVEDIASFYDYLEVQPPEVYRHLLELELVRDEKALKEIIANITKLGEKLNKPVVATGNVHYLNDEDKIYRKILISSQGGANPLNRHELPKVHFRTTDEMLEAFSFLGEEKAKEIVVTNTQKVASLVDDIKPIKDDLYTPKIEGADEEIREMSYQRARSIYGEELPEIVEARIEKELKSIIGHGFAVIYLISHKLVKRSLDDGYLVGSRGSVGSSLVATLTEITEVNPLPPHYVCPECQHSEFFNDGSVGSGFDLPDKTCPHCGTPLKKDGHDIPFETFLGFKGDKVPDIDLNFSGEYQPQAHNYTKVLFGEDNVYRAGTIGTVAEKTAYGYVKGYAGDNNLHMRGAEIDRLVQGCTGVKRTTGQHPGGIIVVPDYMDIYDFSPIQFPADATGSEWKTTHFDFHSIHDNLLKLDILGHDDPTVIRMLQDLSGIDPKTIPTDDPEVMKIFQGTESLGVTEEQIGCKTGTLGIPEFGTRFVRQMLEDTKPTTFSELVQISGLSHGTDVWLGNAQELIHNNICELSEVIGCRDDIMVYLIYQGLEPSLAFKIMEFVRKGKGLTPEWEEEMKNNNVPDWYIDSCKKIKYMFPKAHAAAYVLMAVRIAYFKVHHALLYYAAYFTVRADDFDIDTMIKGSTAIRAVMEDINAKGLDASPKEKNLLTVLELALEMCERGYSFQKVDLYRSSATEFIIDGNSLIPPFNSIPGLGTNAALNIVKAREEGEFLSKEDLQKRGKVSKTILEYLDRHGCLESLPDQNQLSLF
Procedure, shortened: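 First, compound is mixed with the reconstituted replication complex and held at room temperature. Next, circular single-stranded M13Gori with nucleotides starts synthesis. Finally, PicoGreen in EDTA halts the reaction and stains double-stranded product for fluorescence reading.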

[8] = biological target: Tumor susceptibility gene 101 protein (Homo sapiens) (UniProt Q99816); test: qHTS Validation Assay for Iinhibitors of HIV-1 Budding by Blocking the Interaction of PTAP/TSG101 (AID 485342; calls by dose curve)
Sequence of Tumor susceptibility gene 101 protein (Homo sapiens) (Q99816 whole entry, looked up, the tested form may be a part): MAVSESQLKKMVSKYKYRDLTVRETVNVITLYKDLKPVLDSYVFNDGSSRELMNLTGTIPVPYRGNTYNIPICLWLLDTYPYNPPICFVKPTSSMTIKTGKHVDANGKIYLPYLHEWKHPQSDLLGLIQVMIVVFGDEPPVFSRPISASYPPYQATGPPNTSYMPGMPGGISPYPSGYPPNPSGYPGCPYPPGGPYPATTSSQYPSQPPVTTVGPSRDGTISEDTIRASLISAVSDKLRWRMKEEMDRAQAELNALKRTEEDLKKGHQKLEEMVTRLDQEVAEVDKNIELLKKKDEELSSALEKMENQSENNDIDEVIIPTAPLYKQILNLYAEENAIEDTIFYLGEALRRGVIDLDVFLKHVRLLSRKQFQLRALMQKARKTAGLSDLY
Procedure, shortened: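 Binding of a FITC-tagged PTAP-motif peptide (50 nM) to the Tsg101 binding domain (10 uM) is monitored by fluorescence polarization. Compounds are pin-delivered before peptide addition, and incubation runs 20 min at room temperature.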

[9] = biological target: Beta-2 adrenergic receptor (Homo sapiens) (UniProt P07550); test: qHTS validation assay of beta-arrestin-biased ligands of beta2-adrenergic receptor (AID 485366)
Sequence of Beta-2 adrenergic receptor (Homo sapiens) (P07550 whole entry, looked up): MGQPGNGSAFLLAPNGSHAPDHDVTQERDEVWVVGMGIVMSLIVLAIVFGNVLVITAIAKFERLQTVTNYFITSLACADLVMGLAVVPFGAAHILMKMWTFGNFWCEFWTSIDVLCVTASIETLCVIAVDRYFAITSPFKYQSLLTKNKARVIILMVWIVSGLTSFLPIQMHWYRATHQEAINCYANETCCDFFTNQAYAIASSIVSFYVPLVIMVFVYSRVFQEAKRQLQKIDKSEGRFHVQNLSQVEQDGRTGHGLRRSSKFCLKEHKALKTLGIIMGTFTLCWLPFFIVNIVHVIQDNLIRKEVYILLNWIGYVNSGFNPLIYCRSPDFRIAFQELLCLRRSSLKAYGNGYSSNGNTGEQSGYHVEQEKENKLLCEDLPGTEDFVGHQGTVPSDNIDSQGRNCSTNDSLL
Procedure, shortened: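 Values derive from curve-fitted %Activity of a luminescent beta-arrestin recruitment reporter; compounds tested up to 46 microM on Tango cells for 18 hr at 37 degrees C, 5% CO2.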

[10] = biological target: ATP-dependent 6-phosphofructokinase (Trypanosoma brucei brucei) (UniProt O15648); test: qHTS Validation Assay to Find Inhibitors of T. brucei phosphofructokinase (AID 485368)
Sequence of ATP-dependent 6-phosphofructokinase (Trypanosoma brucei brucei) (O15648 whole entry, looked up): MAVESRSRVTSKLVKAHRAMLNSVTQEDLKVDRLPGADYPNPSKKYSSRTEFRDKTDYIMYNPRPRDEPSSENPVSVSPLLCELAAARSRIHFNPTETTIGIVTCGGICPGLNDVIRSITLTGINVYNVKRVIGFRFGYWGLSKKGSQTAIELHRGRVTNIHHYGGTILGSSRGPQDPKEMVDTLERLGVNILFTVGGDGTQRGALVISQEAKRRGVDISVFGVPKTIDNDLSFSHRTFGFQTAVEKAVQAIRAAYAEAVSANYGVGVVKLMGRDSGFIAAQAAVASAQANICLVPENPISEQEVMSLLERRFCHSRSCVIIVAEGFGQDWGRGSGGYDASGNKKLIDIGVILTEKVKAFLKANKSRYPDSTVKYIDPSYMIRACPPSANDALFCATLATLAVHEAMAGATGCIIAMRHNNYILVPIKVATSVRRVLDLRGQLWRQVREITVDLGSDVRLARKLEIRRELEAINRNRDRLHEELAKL
Procedure, shortened: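 Enzyme reaction in triethanolamine buffer pH 8.0 with 5 mM MgCl2, 0.01% Tween20 and 0.1% BSA; PFK 1.25 nM, F6P 0.5 mM, ATP 0.1 mM, 45 min RT. ADP quantified by ADP-Glo.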

[11] = biological target: Thioredoxin reductase 1, cytoplasmic (Rattus norvegicus) (UniProt O89049); test: qHTS Assay for Inhibitors of Mammalian Selenoprotein Thioredoxin Reductase 1 (TrxR1) (AID 488773); details: Potency: inhibition;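 further: drop in NADPH fluorescence over an 8 min run after selenite addition; series mostly up to about 57 µM; nearly all actives have a fitted effect of over 40% in size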
Procedure, shortened: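 Steps: enzyme (90 nM) plus NADPH (400 uM final), 5 min at ~22 deg C; compound added, 15 min; selenite (400 uM final) added; fluorescence followed for 8 min. Concentration-response curves derived from the normalized delta values.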

[12] = biological target: M-phase phosphoprotein 8 (Homo sapiens) (UniProt Q99549); test: qHTS Validation Assay for Inhibitors for MPP8 Chromodomain Interactions with Methylated Histone Tails (AID 488949);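 further: 50 nM MPP8 with 50 nM peptide preformed then compounds added for 30 min; AlphaScreen signal from MPP8 chromodomain bound to biotinylated H3K9me3 peptide; top concentration of the series differs between compounds; nearly all actives have a fitted effect of over 55% in size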
Sequence of M-phase phosphoprotein 8 (Homo sapiens) (Q99549 whole entry, looked up): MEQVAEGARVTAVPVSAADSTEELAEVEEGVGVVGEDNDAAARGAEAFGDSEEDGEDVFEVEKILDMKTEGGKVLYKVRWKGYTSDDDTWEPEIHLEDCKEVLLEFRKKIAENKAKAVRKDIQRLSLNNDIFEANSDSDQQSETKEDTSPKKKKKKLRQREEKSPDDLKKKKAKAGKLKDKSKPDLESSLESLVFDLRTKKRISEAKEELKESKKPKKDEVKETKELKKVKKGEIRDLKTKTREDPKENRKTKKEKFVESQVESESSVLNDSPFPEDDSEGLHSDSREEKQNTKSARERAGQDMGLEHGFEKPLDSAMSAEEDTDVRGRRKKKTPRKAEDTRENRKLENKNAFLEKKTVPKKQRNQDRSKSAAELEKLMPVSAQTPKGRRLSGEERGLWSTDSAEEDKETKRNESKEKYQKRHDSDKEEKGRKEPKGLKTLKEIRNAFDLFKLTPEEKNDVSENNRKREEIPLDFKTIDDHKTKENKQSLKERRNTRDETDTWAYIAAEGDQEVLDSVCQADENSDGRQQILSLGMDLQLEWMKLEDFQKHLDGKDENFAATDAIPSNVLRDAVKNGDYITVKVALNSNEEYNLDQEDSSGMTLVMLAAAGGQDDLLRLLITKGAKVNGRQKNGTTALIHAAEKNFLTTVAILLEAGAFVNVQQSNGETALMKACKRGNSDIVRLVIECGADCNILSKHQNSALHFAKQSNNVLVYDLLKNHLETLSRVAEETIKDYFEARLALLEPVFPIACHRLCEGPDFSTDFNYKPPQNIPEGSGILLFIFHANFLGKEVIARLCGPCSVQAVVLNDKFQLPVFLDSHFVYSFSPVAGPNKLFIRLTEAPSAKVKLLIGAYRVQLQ
Procedure, shortened: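 50 nM MPP8 + 50 nM b-H3K9me3 peptide, PBS pH 7.4/0.01% Tween-20, 30 min RT; + cpd 30 min RT; + AlphaScreen donor/Ni-chelate acceptor beads 10 ug/mL final, 30 min dark; luminescence read.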

[13] = biological target: Chromobox protein homolog 1 (Homo sapiens) (UniProt P83916); test: qHTS Validation Assay for Inhibitors of HP1-beta Chromodomain Interactions with Methylated Histone Tails (AID 488953);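 further: loss of AlphaScreen luminescence from HP1-beta binding biotinylated H3K9me3 peptide; series mostly up to about 110 µM; nearly all actives have a fitted effect of over 50% in size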
Sequence of Chromobox protein homolog 1 (Homo sapiens) (P83916 whole entry, looked up): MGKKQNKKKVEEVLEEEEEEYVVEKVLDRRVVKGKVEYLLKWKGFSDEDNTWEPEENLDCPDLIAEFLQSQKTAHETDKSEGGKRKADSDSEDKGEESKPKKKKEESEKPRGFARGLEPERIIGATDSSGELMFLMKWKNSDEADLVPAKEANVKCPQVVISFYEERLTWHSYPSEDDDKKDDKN
Procedure, shortened: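 Measured as loss of AlphaScreen luminescence from streptavidin donor and nickel acceptor beads (10 ug/mL final) bridging HP1-beta and biotin-H3(1-18)K9me3, each 50 nM. Compounds met the preassembled complex for 30 min at RT.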

[14] = biological target: Methanococcus maripaludis chaperonin (MmCpn) (UniProt Q6LX38); test: High-Throughput Screening for Modulators of Cytosolic Chaperonin Activity: MmCpn Primary Screen (AID 488978);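 further: 50 nM MmCpn enzyme hydrolysing 30 µM ATP at 37 °C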
Sequence of Methanococcus maripaludis chaperonin (MmCpn) (Q6LX38 1-543): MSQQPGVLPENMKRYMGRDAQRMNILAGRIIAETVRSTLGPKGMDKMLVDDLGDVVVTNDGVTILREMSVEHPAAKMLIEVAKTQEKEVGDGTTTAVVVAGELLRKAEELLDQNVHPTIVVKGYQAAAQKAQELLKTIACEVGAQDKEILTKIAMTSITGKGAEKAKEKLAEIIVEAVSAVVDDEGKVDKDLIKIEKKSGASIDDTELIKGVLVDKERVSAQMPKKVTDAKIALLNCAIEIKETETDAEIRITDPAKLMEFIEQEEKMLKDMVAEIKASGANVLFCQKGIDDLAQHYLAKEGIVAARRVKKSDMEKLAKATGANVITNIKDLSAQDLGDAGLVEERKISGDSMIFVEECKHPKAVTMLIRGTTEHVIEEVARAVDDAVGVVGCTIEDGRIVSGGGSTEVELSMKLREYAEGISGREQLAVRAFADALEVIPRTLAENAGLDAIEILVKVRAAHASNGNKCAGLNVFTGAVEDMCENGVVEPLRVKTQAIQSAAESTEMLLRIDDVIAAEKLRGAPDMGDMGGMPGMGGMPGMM
Procedure, shortened: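 Steps: chaperonin 50 nM final; add compound, 5 min RT; start with ATP, 30 uM final; hold 10 min at 37C; add ADP Transcreener HTRF reagent, 5 min; read ex 320, em 590 and 665 nm.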

[15] = qHTS Validation Assay to Find Inhibitors of Chronic Active B-Cell Receptor Signaling (AID 485345; active means well fitted curve in the direction sought with a large enough effect in the main read-out, with a control signal flat, not every such curve was filed as active)
Procedure, shortened: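 Read-out: ratio of filter-corrected green (IkappaBalpha fusion) to red (native) luciferase signal in doxycycline-induced TMD8 cells after 4 h at 37C. Titration spanned 46 uM–3 nM; Data were normalised to basal cells and 10 uM MG-132 wells.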

[16] = Quantitative high throughput screen for delayed death inhibitors of the malarial parasite plastid, 96 hour incubation (AID 488745);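 further: luciferase-expressing P. falciparum in erythrocytes at 2% hematocrit and 0.1% parasitemia; series mostly up to about 29 µM; nearly all actives have a fitted effect of over 70% in size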
Procedure, shortened: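 Growth of reporter-bearing P. falciparum in red cells is measured after 96 h with compound, covering two erythrocytic cycles. Luminescence from the integrated luciferase serves as the growth signal.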

[17] = biological target: Thioredoxin reductase 1, cytoplasmic (Rattus norvegicus) (UniProt O89049); test: qHTS Assay for Substrates of Mammalian Selenoprotein Thioredoxin Reductase 1 (TrxR1) (AID 488772);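 further: NADPH fluorescence in the first read after selenite addition and not the 8 min delta; series mostly up to about 57 µM; a drop in NADPH fluorescence below the no-compound background marks a TrxR1 substrate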
Procedure, shortened: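 Quantitative HTS in Tris-HCl buffer at pH 7.5 with EDTA and Tween-20, using rat TrxR1, 400 uM NADPH and 400 uM selenite (final). A fall in initial NADPH fluorescence relative to background marked substrate behaviour.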

[18] = biological target: Flap endonuclease 1 (Homo sapiens) (UniProt P39748); test: qHTS Validation Assay for the Inhibitors of Human Flap endonuclease 1 (FEN1) (AID 488816)
Procedure, shortened: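 Readings taken at 0 and 15 min after starting the reaction with 50 nM (final) substrate supplied the signal. Compounds had first sat with 10 nM FEN1 reagent for 15 min at room temperature. Values come from Hill-equation concentration-response fits.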

[19] = Quantitative high throughput screen for delayed death inhibitors of the malarial parasite plastid, 48 hour incubation (AID 488752); further: nearly all actives have a fitted effect of over 65% in size
Procedure, shortened: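 One parasite generation (48 h, 37 C, 5% CO2) of luciferase-reporter P. falciparum in erythrocytes is run with test compound; decreased luminescence indicates inhibited growth.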

Measured: Potency

N[C@@H](Cc1ccc(F)cc1)C(=O)O
not listed: [15] | [16] | [17] | [18] | [19]
inactive: all other assays above

Cn1cc(C(=O)OCC2CCN(CCNS(C)(=O)=O)CC2)c2ccccc21
not listed: [9] | [10] | [13] | [19]
inactive: all other assays above

CCCCCC(O)CCCC(=O)O (centres undefined)
not listed: [10] | [12] | [19]
inactive: all other assays above

N=C(N)c1ccccc1
not listed: [9] | [13] | [14]
inactive: all other assays above

CC(C)Cn1c(=O)n(C)c(=O)c2[nH]cnc21
not listed: [13] | [15]
inactive: all other assays above

N#Cc1cc2nc(O)c(O)nc2cc1[N+](=O)[O-]
not listed: [9] | [10] | [17] | [19]
inactive: all other assays above

COC1(C2=NCCN2)COc2ccccc2O1 (centres undefined)
not listed: [10] | [13] | [19]
inactive: all other assays above
